About 1,400 (42%) of roughly 3,300 compounds were called active.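 How the source made its calls: active means mean inhibition across replicates above the hit cutoff derived for the earlier primary screen (cut at about 22% in these data); inactive means the rest.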 The set was probably picked from earlier hits. The entries come from a sample that favours actives as a whole.
Each molecule was assayed against Protein arginine N-methyltransferase 1 (Homo sapiens) (UniProt Q99873) (assay: PRMT1 methyltransferase inhibitors, confirmation, biochemical, fluorescence polarization, triplicate (AID 687036)). Settings: recombinant His-PRMT1, activity-based probe fluorescence polarization; at 2.79 µM; active compounds read high.
Sequence of Protein arginine N-methyltransferase 1 (Homo sapiens) (Q99873 whole entry, looked up): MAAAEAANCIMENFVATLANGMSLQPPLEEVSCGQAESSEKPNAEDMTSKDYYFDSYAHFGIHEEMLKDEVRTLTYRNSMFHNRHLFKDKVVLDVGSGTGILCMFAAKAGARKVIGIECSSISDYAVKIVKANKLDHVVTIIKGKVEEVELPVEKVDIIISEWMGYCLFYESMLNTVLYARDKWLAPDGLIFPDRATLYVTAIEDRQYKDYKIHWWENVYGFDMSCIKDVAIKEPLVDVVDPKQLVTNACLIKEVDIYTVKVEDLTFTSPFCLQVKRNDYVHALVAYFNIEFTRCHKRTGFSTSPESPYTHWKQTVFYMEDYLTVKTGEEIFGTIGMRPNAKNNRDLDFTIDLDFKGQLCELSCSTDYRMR
`COc1ccc(N2C(=O)/C(=C/c3ccco3)C(=O)NC2=S)cc1` was tested, and the inhibition was 75.2% (active).
In the case of `CCOC(=O)CC(SP1(=S)OCC2(CCCCO2)C(C2CCCCO2)O1)C(=O)OCC` (stereo unspecified), the inhibition was 60.2% (active).
`Cc1cc(N2CCNC[C@@H]2C)ccc1N1CC[C@H](O)C1` was tested, and the inhibition was 4.59% (inactive).
`Cc1cc(/C=C2/C(=O)NC(=O)N(Cc3ccco3)C2=O)c(C)n1-c1ccc(C(=O)O)cc1` was tested, and the inhibition was -1.23% (inactive).
In the case of `O=C1N=c2ccccc2=C/C1=C\c1c(O)[nH]c(=S)[nH]c1=O`, the inhibition was 55.4% (active).
In the case of `O=C1NC(=O)N(Cc2ccco2)C(=O)/C1=C\c1ccc(-c2ccc(F)cc2)o1`, the inhibition was 52.9% (active).

Reference: PubChem BioAssay AID687036 (The Scripps Research Institute Molecular Screening Center, 2013)
